# Data from PubChem BioAssay AID662 (National Center for Advancing Translational Sciences (NCATS), 2007).
# In all, about 71,000 compounds went through this assay and about 1,800 (2.5%) were called active. About 26% were inconclusive and are not listed. The sample holds actives, similar compounds and a random draw of the others, so the mix is not that of the screen. Values without a mark were called inactive. Calls come from the whole dose curve; as a rule, active = well fitted activation curve with a large enough effect in the signal ratio, with a control signal flat (not every such curve was filed as active); inconclusive = small, poorly fitted or top-dose-only effect, or effect the other way, or a change in a side signal; inactive = flat fitted curve, though single readings scatter; the % refers to the signal ratio.
# Assay: Cell signaling CRE-BLA (Fsk stim); for activity change, negative = inhibition: % of control where 0% means no effect
# Conditions: CHO CRE-bla reporter (cAMP response element driving beta-lactamase), forskolin EC10, beta-lactamase ratio; series mostly up to 38.2 µM; activity change, negative = inhibition: at the top concentration
# From the text: NIH Molecular Libraries Screening Centers Network [MLSCN]
# NIH Chemical Genomics Center [NCGC]
# Assay Provider: Marshall W. Nirenberg, U.S. National heart lung & blood institute
# Memories persist for different lengths of time, from seconds or minutes to a lifetime. There are two kinds of memory: short-term memory (STM) and long-term memory (LTM). STM lasts for minutes to hours, which maybe mediated by modifications of molecules involved in synaptic functions. LTM lasts for days or longer, and may be due to the formation of new synapses or restructuring of existing synapses. LTM, but not STM, requires gene transcription and synthesis of proteins. CREB (cyclic-AMP Responsive Element Binding Protein) is one of the candidates plays an important role for enhancement of some types of LTM. CREB, a family of transcription factors, regulates the transcription of genes containing cAMP Responsive Elements (CRE). CRE is a nucleotide sequence often found in the promoter regions of genes that are binding sites for CREB.
# Using a beta-lactamase reporter-gene under control of cAMP responsive element, a cell-based assay [CellSensor(TM) CRE-bla CHO developed by Invitrogen Corp.] was used to measure forskolin-induced signaling. Library compounds were measured for their ability to modulate positively or negatively the action of EC10 NKH 477, a water soluble forskolin, on reporter gene activity. Compounds were screened in a titration series in 1536-well format. Positive and negative modulators were identified based on the AC50 values derived from the screening data.
# NCGC Assay Protocol Summary
# 2000 cells/5uL in Opti-MEM medium containing 0.5% dialyzed FBS, 0.1 mM NEAA, 1 mM sodium pyruvate and 10 mM HEPES was dispensed into 1536-well plates and cells were cultured at 37 degrees Celsius overnight. […] And then the plates were incubated at 37 degrees Celsius for 3 hours. 1 uL of CCF4-dye mixture was added to each well. After incubated at room temperature for 2 hours the plates were measured on an EnVision plate reader at Excitation 405nm, Emission1=460nm and Emission 2=530nm. The %Activity was determined from the ratio of 460nm/530nm.
# Keywords: NIH Roadmap, MLSCN, MLSMR, qHTS, NCGC, CRE, beta-lactamase reporter-gene assay.
# Potency is the fitted concentration of half-maximal effect.
SMILES,Potency,"activity change, negative = inhibition"
CCCC(C(=O)N1CCOCC1)N1C(=O)C2C3C=CC(C3)C2C1=O (stereo unspecified),–,0.508%
Cc1cc(NC(=O)CN2CCCCC2C)nc2c1c(=O)oc1ccccc12 (stereo unspecified),–,15.3%
C#CCNc1nc(C(C)C)nc2c1nnn2Cc1ccccc1F,10 µM (active),–
CSc1ncccc1C(=O)OCC(=O)N1CCOCC1,–,-3.86%
CCCCNc1nc(C)nc2c1nc(-c1ccccc1)n2CCCCN(CC)CC,–,6.32%
O=S(N1CCCCCC1)C12CC3CC(CC(C3)C1)C2 (stereo unspecified),–,6.48%
Cn1c(-c2ccc(C(=O)c3ccccc3)s2)nc2ccccc21,2 µM (active),–
CC1CN(c2cc(=O)n(Cc3ccc(F)cc3)c(=O)[nH]2)CC(C)O1 (stereo unspecified),–,-4.71%
C=CCc1cccc2cc(C(=O)OCC)c(=O)oc12,–,18.5%
O=C(OCc1nnc(-c2ccccc2)o1)c1ccc2c(c1)C(=O)N(CCc1ccccc1)C2=O,–,14.8%
CCCC[C@@H]1C[C@H]1C(NC(=O)c1ccco1)c1ccc(C(=O)OC)cc1 (stereo partly specified),–,4.18%
COc1ccccc1-c1nnc(SCC(=O)Nc2cc(C)on2)o1,–,-0.278%
COCCn1c(=O)c(-c2cccs2)nc2cncnc21,12.6 µM (active),–
CCOC(=O)c1sc(NC(=O)CCN2CCOCC2)c(C(=O)OCC)c1C,–,7.36%
c1ccc(-c2oc3ncnc(N4CCOCC4)c3c2-c2ccccc2)cc1,–,6.93%
CCCOc1ccc(C2c3c(oc4cc(C)c(C)cc4c3=O)C(=O)N2CCCN2CCOCC2)cc1 (stereo unspecified),–,6.61%
CCOc1cccc(NC(=O)CC#N)c1,–,-3.19%
CCOc1ccc2nc(N3CCCN(C(=O)Nc4ccccc4C)CC3)c(C#N)cc2c1,–,4.72%
NC(=O)C1CC=CCC1C(=O)OCC(Cl)=C(Cl)Cl (stereo unspecified),–,-9.86%

SMILES,Potency,"activity change, negative = inhibition"
CCCCCCCCCCCC(=O)O,inactive,–
CCOC(=O)CNC(=O)c1nn(-c2cccc(OC)c2)c(=O)c2ccccc12,–,14.6%
COC(=O)C1=C(C)NC(=O)NC1/C=C/c1ccccc1 (stereo unspecified),–,-5.12%
COc1ccc(-c2nc(-c3ccccc3)no2)c(OC)c1,–,-11.5%
COc1ccc(-n2nnc3c(=O)n(CC(=O)N4CCC(Cc5ccccc5)CC4)cnc32)cc1,–,-7.64%
N#Cc1cc2[nH]c(=O)c(=O)[nH]c2cc1[N+](=O)[O-],–,-12.2%
COC(=O)[C@@]1(Cc2ccc(OC)cc2)[C@H]2c3cc(C(=O)N4CCCC4)n(Cc4ccc(OC(F)(F)F)cc4)c3C[C@H]2CN1C(=O)c1ccccc1,–,-3.5%
COc1ccc(C(=O)n2nc(-c3ccc(C)cc3)nc2N)cc1OC,–,15.7%
COc1ccc(OC)c(NC(=O)CSc2nc(N)c(-c3ccccc3)c(=O)[nH]2)c1,12.6 µM (active),–
Cc1nc(SC(C)C)[nH]c(=O)c1Cc1ccccc1,–,26.6%
CCc1nc(N2CCN(c3nc(C)cc(C)n3)CC2)c2oc3ccccc3c2n1,–,-1.26%
C[N+](C)(CCCCCC[N+](C)(C)CCCN1C(=O)c2cccc3cccc(c23)C1=O)CCCN1C(=O)c2cccc3cccc(c23)C1=O,–,2.5%
C=C(C)C1CC=C(C)C(O)C1 (stereo unspecified),–,-2.45%
C[C@@H]1O[C@@H](O[C@@H]2[C@@H](O)[C@H](OCCc3ccc(O)c(O)c3)O[C@H](CO[C@@H]3O[C@H](CO)[C@@H](O)[C@H](O)[C@H]3O)[C@H]2OC(=O)/C=C/c2ccc(O)c(O)c2)[C@H](O)[C@H](O)[C@H]1O,–,-1.8%
CCOC(=O)c1c(NC(=O)c2cccs2)sc(C)c1C,2.51 µM (active),–
O=C(O)CC(C(=O)O)C(CC(=O)O)C(=O)O (stereo unspecified),–,-8.47%
Cc1nc2cnc(N3CCN(C)CC3)nc2n(CCC#N)c1=O,–,14.5%
C#CCCCCCCCCCCCCCCCC(=O)O,–,-5.11%
CCc1nnc(NC(=O)c2cccs2)s1,–,-1.45%

SMILES,Potency,"activity change, negative = inhibition"
CCCOc1ccccc1C1CC(=O)Nc2cc3c(cc21)OCO3 (stereo unspecified),10 µM (active),–
CCCc1nc(SCC(=O)Nc2ccccc2OC)c2c(=O)n(C)c(=O)n(C)c2n1,2.51 µM (active),–
CCOC(=O)CSc1nnc(-c2cccc(Br)c2)o1,–,-0.588%
CCOC(=O)N1CCN(C(=O)c2cc3c(-c4ccc(Cl)cc4)nn(C)c3s2)CC1,–,5.94%
CCCn1c(=NC(C)=O)c(C(=O)OCC)cc2c(=O)n3ccccc3nc21,10 µM (active),–
c1ccc(-n2ncc(-c3nn[nH]n3)n2)cc1,–,-8.34%
c1ccc(Oc2ccccc2)cc1,–,-5.17%
COc1cccc(Cn2c(=O)c(CCc3ccccc3)nc3cnc(N(C)C)nc32)c1,6.31 µM (active),–
Cc1ccccc1NC(=O)CNc1ccccc1N1CCCCC1,–,-7.03%
COc1cccc(Cn2c(=O)c(C)nc3cnc(Oc4ccccc4)nc32)c1,10 µM (active),–
Cc1ccc(C(=O)OCC(=O)NCc2ccc3c(c2)OCO3)s1,–,-8.63%
COc1ccccc1Nc1ncnc2c1oc1ccccc12,–,31.9%
CC(=O)N1CCC(C(=O)Nc2nc(-c3ccccc3)ns2)CC1,10 µM (active),–
C[C@@H](Nc1nc(-c2ccccc2)nc2c1oc1ccccc12)C(=O)O,–,3.05%
O=C1C(C=NCC2CCCO2)=C(O)c2ccccc21 (stereo unspecified),–,12.5% [at 7.6 µM]
CC(=O)Nc1ccc(S(=O)(=O)Nc2ccc(N3CCOCC3)c(F)c2)cc1,–,-0.86%
N#Cc1c(NC(=O)CSc2nc3ccccc3c(=O)n2Cc2ccco2)sc2c1CCCC2,–,-3.2%
CCCCC(CC)CN (stereo unspecified),inactive,–
